Bioassay records from PubChem.
PGC1a acetyl inh = modulators of PGC1a acetylation; hit rate 0.17% among 350,000; U2OS PGC1a acetylation, AlphaScreen anti-acetyl-lysine; with virally co-expressed GCN5 acetyltransferase; inhibition, % at 15.6 µM;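 active = every replicate shows inhibition of at least 40%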
ERAP1 HTS inh = blocks human ERAP1 aminopeptidase activity; Q9NZ08; recombinant ERAP1, Leu-AMC fluorescence, 60 min; inhibition, % at 10.7 µM; hit rate 0.15% among 340,000; AID 652197;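 active = mean replicate inhibition of at least 30%, or all replicates individually reaching that 30% level; inactive = mean below 30% and not every replicate reaching it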
Target sequence (Q9NZ08 whole entry, looked up): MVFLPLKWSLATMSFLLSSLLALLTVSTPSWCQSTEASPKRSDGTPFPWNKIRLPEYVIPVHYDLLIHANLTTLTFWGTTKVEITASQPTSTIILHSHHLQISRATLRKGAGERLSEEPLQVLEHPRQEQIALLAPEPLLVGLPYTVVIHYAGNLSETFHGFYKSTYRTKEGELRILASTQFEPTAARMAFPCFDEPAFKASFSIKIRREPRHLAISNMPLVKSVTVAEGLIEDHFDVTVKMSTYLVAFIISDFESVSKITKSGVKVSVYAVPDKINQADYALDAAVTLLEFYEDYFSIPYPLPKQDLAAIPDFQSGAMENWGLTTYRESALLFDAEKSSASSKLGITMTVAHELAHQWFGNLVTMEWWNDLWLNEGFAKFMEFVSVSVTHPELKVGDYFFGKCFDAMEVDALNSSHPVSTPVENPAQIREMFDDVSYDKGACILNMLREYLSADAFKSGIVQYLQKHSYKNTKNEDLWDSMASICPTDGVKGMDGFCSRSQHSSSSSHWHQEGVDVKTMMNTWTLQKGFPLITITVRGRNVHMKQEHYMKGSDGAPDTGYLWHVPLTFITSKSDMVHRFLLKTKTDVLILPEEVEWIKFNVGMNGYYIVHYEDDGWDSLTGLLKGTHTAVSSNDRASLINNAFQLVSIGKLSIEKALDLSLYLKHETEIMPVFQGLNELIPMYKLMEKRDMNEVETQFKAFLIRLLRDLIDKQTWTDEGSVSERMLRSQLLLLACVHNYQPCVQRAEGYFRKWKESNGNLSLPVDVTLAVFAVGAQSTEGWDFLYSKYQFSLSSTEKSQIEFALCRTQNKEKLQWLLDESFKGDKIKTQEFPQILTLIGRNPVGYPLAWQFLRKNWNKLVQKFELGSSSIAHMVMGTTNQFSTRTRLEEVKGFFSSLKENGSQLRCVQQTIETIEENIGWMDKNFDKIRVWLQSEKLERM
Ecoli rRNA inh = inhibitors of bacterial rRNA selective over humanized ribosomes. E. coli WT GFP vs humanized-ribosome RFP mutants, fluorescence, 24 h; hits give low values; DMSO median 0, no signal -100. GFP signal change (wild-type ribosome), % (concentration not given with the values). hit rate 1.6% among 350,000. AID 720706;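 active = significant combined selectivity score with lowered wild-type GFP, culture density cut under 30%, mutant RFP and density less affected; inactive = any of these conditions unmet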
CaV13 FRET inh = Disruptors of the CACNA1D IQ motif to Ca2+-dependent inactivation inhibitor domain association, primary screening, Förster resonance energy transfer in intact living …; HEK cells, CFP/YFP FRET ICDI-IQ, plate reader, 10 min; percent FRET-ratio fall versus neutral wells; inhibition, % at 12.3 µM; AID 743397; hit rate 0.098% among 340,000;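 active = mean replicate inhibition of at least 30% and at least 1% of replicates passing that level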
INS-1E GSIS act = primary screen for activators of insulin secretion dependent on glucose, INS-1E cells, GLuc reporter luminescence. INS-1E GLuc reporter insulin secretion, 2-3 h. hit rate 0.61% among 370,000. activation, % at 16.6 µM. AID 743287;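 active = lowest replicate activation of at least 40%, so every replicate reaches that level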
DENV2 CPE rescue = protects cells from dengue virus 2 cytopathic effect | DENV2-infected cells, cytopathic effect rescue, plate reader | CPE inhibition, % at 9.99 µM | hit rate 1.7% among 350,000 | AID 651640; in the data active = CPE inhibition above about 20%, passing the limit was not always enough; tested in BHK-21 cells
Hits are given with their value; 0 = inactive; - = no result shown. Compounds with a hit are over-represented: about 3.2% of the library has one in this group of screens.

SMILES	PGC1a acetyl inh	ERAP1 HTS inh	Ecoli rRNA inh	CaV13 FRET inh	INS-1E GSIS act	DENV2 CPE rescue
CN(C)C(=O)c1cccc(-c2ccccc2[C@H]2[C@@H](C#N)N(C(=O)C3CC3)[C@@H]2CO)c1	0	0	0	-	0	69.4
CC1(C)OC(=O)C2=C(C[C@@H](C3CC3)O[C@@H]2C2CC2)O1	-	0	0	0	0	61
C[C@H](CO)N1C[C@H](C)[C@@H](CN(C)Cc2ccc3c(c2)OCO3)Oc2ccc(NC(=O)Nc3ccc(F)cc3)cc2CC1=O	0	0	0	-	0	0
Cc1ccc(S(=O)(=O)N(C)C[C@@H]2Oc3c(cccc3N(C)C)C(=O)N([C@@H](C)CO)C[C@H]2C)cc1	0	0	0	-	0	0
CCNS(=O)(=O)c1ccc(Br)c(C(=O)OC(C)C(=O)NCC2CCCCC2)c1 (stereo not given)	0	0	0	0	0	43
O=C(N/N=C/c1ccc([N+](=O)[O-])o1)C(=O)Nc1ccc(C(=O)O)cc1	0	0	0	0	0	0
C[C@H]1CN([C@@H](C)CO)C(=O)c2cc(C#Cc3ccc(F)cc3)cnc2O[C@@H]1CN(C)C	0	0	0	-	0	0
C[C@@H]1CN([C@H](C)CO)S(=O)(=O)c2ccc(-c3ccccc3F)cc2O[C@H]1CN(C)Cc1ccncc1	0	0	0	-	0	29.4
Clc1ccccc1N=C1NN=C(c2cccs2)CS1	0	0	-32	0	0	0
O=C(c1cccc(F)c1)N1C[C@@H]2[C@H](c3ccccc31)[C@H](CO)N2C(=O)c1ccc(F)cc1	0	0	0	-	0	0
CO[C@H]1CN(C)C(=O)c2cc(NS(=O)(=O)c3ccccc3)ccc2OC[C@H](C)N(Cc2cccnc2)C[C@@H]1C	0	0	0	-	0	0
CCCN1C[C@@H](C)[C@@H](OC)CN(C)C(=O)c2cc(NC(=O)c3cccc(F)c3)ccc2OC[C@@H]1C	0	0	0	-	0	27.4
COc1ccc(NC(=O)Nc2ccc3c(c2)C(=O)N([C@@H](C)CO)C[C@@H](C)[C@@H](CN(C)C(=O)Nc2ccc(C(F)(F)F)cc2)OCCCC[C@@H](C)O3)cc1	0	0	0	-	0	0
C[C@@H]1CN([C@@H](C)CO)S(=O)(=O)c2ccc(C3=CCCC3)cc2O[C@H]1CN(C)Cc1ccccn1	0	0	0	-	0	0
Cc1csc2c(N3CCN(C(=S)Nc4ccc(C(F)(F)F)cc4)CC3)ncnc12	0	0	-32	0	0	0
CCCN(C[C@H]1N[C@H](CO)[C@@H]1c1ccc(-c2cccnc2)cc1)C(C)=O	0	0	0	-	0	0
C=CCn1c(=O)c(C#N)cc2c(=O)n3ccccc3nc21	0	-	-	-	-	-
CCn1cc(/C=C(\NC(=O)c2cc(OC)c(OC)c(OC)c2)C(=O)NCCN2CCOCC2)c2ccccc21	0	0	0	0	0	0
CO[C@H]1CN(C)C(=O)c2cccc(C#N)c2OC[C@@H]2O[C@@H](CC[C@H]2OC)CCN(C)C(=O)[C@H]1C	0	0	0	-	0	0
O=C(c1ccccn1)N1CC(=O)N2[C@@H](CO)[C@@H](c3ccc(C#Cc4ccccc4)cc3)[C@@H]2C1	0	0	0	-	0	0
Cc1ccc(S(=O)(=O)N(C)CC(=O)Oc2ccc(-c3nnco3)cc2)cc1	0	0	0	0	0	126.1
O=C(c1ccncc1)N1CCCC(N2CCN(c3cccc(C(F)(F)F)c3)CC2)C1 (stereo not given)	-	0	0	0	0	21
COc1ccccc1Oc1ccc2c(c1)C(=O)N(c1ccc(C)cc1)C2=O	103.7	-	-	0	0	-
O=C(C[C@@H]1C=C[C@@H](NC(=O)C2CCC2)[C@@H](CO)O1)Nc1nccs1	0	0	0	-	0	0
Cc1ccc(NS(=O)(=O)c2ccc3c(c2)NC(=O)CCS3)cc1C	0	0	-26	0	0	0
SMILES	PGC1a acetyl inh	ERAP1 HTS inh	Ecoli rRNA inh	CaV13 FRET inh	INS-1E GSIS act	DENV2 CPE rescue
CC(C)C#Cc1ccc2c(c1)O[C@@H](CN(C)Cc1cccnc1)[C@H](C)CN([C@@H](C)CO)S2(=O)=O	0	0	0	-	0	0
COc1cc(C(=O)C(=O)c2ccc(O)c(OC)c2)ccc1O	0	0	0	0	42.6	0
CO[C@H]1CN(C)C(=O)c2cc(NC(C)=O)ccc2OC[C@@H](C)N(C(=O)CN(C)C)C[C@H]1C	-	0	0	-	0	0
CC(C)NC(=O)N(C)C[C@H]1Oc2ncccc2C(=O)N(C)C[C@@H]1C	-	-	0	-	0	-
O=C(C[C@@H]1C[C@H]2c3cc(NS(=O)(=O)c4ccccc4)ccc3O[C@H]2[C@@H](CO)O1)NCC1CC1	0	0	0	-	0	0
O=C(CCc1nc2ccccc2s1)OCC(=O)c1ccc[nH]1	0	0	-26.9	0	0	0
O=C(NN=Cc1ccccc1Cl)c1cccc2ccccc12	-	0	0	0	80	0
O=C(c1ccc2c(c1)OCO2)N1CC[C@@H]2[C@H](CO)Nc3ccc(-c4ccccc4)cc3[C@@H]21	0	0	0	-	0	23
C[C@@H]1CN([C@@H](C)CO)C(=O)Cc2cc(NC(=O)CCCCCC(=O)Nc3ccccc3N)ccc2O[C@@H]1CN(C)Cc1ccc(Cl)c(Cl)c1	0	0	0	-	0	0
C[C@@H]1CN(C)C(=O)c2cc(N(C)C)ccc2O[C@@H]1CN(C)C	-	-	0	-	0	-
COc1ccc(-c2cnc3c(c2)C(=O)N([C@H](C)CO)C[C@H](C)[C@@H](CN(C)Cc2ccc(C(=O)O)cc2)O3)cc1	0	0	0	-	0	0
CCCCOC(=O)/C=C/c1c(C)[nH]c(=O)[nH]c1=O	-	0	-34.1	0	0	0
Nc1c(-c2ccccc2Cl)cnn1-c1cccc([N+](=O)[O-])c1	0	-	-	0	-	-
C[C@H](CO)N1C[C@H](C)[C@@H](CN(C)Cc2ccncc2)Oc2ccc(NC(=O)CCCCCC(=O)Nc3ccccc3N)cc2CC1=O	0	0	0	-	0	53
CC1=Nc2ccccc2N=C(NC(=O)CN2CCN(c3ccccc3)CC2)C1c1ccccc1 (stereo not given)	86	0	0	0	0	0
Cc1ccc(NC(=O)c2ccc3c(c2)CCN3S(C)(=O)=O)cc1	-	0	0	0	-	30
Cc1cccc(S(=O)(=O)N2C[C@H](O)COC[C@H]3O[C@H](CC(=O)NCc4ccc5c(c4)OCO5)CC[C@@H]32)c1	0	0	0	-	0	0
COc1ccc2c3c([nH]c2c1)[C@H](CO)N(Cc1nccs1)CC31CCN(Cc2nccs2)CC1	-	-	0	-	0	-
CCOC(=O)c1ccc(S(=O)(=O)N2CCN(C(=O)CSc3nc4ccccc4o3)CC2)cc1	0	0	0	0	0	29.2
CN1C(=O)c2cc(NC(=O)C3CC3)ccc2OC[C@@H]2O[C@@H](CC(=O)NC3CCC3)CC[C@@H]21	0	0	0	-	0	0
C[C@@H]1CCCCO[C@H](CN(C)C(=O)c2ccccc2)[C@H](C)CN([C@@H](C)CO)C(=O)c2cc(NC(=O)NC3CCCCC3)ccc2O1	0	0	0	-	0	0
CCCNC(=O)N[C@H]1CC[C@@H](CCn2cc(-c3cccc(F)c3)nn2)O[C@H]1CO	0	0	0	-	0	56
O=C(CC1CC1)N1CC2(C1)[C@@H](c1ccccc1)[C@H](CO)N2C(=O)c1cnccn1	-	0	0	-	0	0
COc1ccc2ccc3cccc[n+]3c2c1	-	43.2	0	0	0	0
